According to PubChem BioAssay AID1159580 (chemical genetic matrix, 2015):
Out of some 5,500 compounds screened, about 2,000 (36%) were called active. About 18% were inconclusive and are not listed. Rule as the data show it: active = normalized growth mostly below about 0.91 (no sharp cut-off); inconclusive = no clear call, values can overlap the other calls; inactive = mostly above about 0.92. This is one part of the list.

Test: chemical genetic growth profiling, strain panel (AID 1159580);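 also: tested at 20 µM; growth read once vehicle control cultures reached saturation at 30 °C; 1 = growth at the plate median or of vehicle wells; lower values mean less growth of the strain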
Settings: growth OD

Measured: normalized growth

OC1=Cc2c(O)cc(O)cc2OC1(O)c1ccc(O)c(O)c1 (stereo not drawn)
inactive: S. cerevisiae deletion strains, locus YBR021W, strain FUR4, stronger effect = lower value 1.06 | S. cerevisiae deletion strains, locus YBR229C, strain ROT2, stronger effect = lower value 1 | S. cerevisiae deletion strains, locus YCL029C, strain bik1, stronger effect = lower value 0.997 | S. cerevisiae deletion strains, locus YDL035C, strain GPR1, stronger effect = lower value 1.02 | S. cerevisiae deletion strains, locus YDL074C, strain BRE1, stronger effect = lower value 0.962 | S. cerevisiae deletion strains, locus YDL101C, strain DUN1, stronger effect = lower value 0.99 | S. cerevisiae deletion strains, locus YDL134C, strain PPH21, stronger effect = lower value 0.975 | S. cerevisiae deletion strains, locus YDL185W, strain tfp1, stronger effect = lower value 0.96 | S. cerevisiae deletion strains, locus YDL192W, strain arf1, stronger effect = lower value 1 | S. cerevisiae deletion strains, locus YDR101C, strain arx1, stronger effect = lower value 1.03 | S. cerevisiae deletion strains, locus YDR162C, strain NBP2, stronger effect = lower value 0.956 | S. cerevisiae deletion strains, locus YDR318W, strain mcm21, stronger effect = lower value 1 | S. cerevisiae deletion strains, locus YDR388W, stronger effect = lower value 0.994 | S. cerevisiae deletion strains, locus YDR502C, strain sam2, stronger effect = lower value 1.01 | S. cerevisiae deletion strains, locus YER110C, stronger effect = lower value 0.993 | S. cerevisiae deletion strains, locus YER155C, strain BEM2, stronger effect = lower value 1.02 | S. cerevisiae deletion strains, locus YER167W, strain BCK2, stronger effect = lower value 1.01 | S. cerevisiae deletion strains, locus YGL078C, strain dbp3, stronger effect = lower value 0.972 | S. cerevisiae deletion strains, locus YGL086W, strain mad1, stronger effect = lower value 0.997 | S. cerevisiae deletion strains, locus YGL248W, strain PDE1, stronger effect = lower value 0.979 | S. cerevisiae deletion strains, locus YGR078C, strain PAC10, stronger effect = lower value 0.962 | S. cerevisiae deletion strains, locus YGR135W, strain pre9, stronger effect = lower value 0.972 | S. cerevisiae deletion strains, locus YGR252W, strain gcn5, stronger effect = lower value 1.1 | S. cerevisiae deletion strains, locus YHR030C, strain SLT2, stronger effect = lower value 0.984 | S. cerevisiae deletion strains, locus YHR079C, strain IRE1 (second series), stronger effect = lower value 0.995 | S. cerevisiae deletion strains, locus YHR094C, strain hxt1, stronger effect = lower value 0.995 | S. cerevisiae deletion strains, locus YHR129C, strain ARP1, stronger effect = lower value 0.985 | S. cerevisiae deletion strains, locus YHR200W, strain rpn10, stronger effect = lower value 0.997 | S. cerevisiae deletion strains, locus YIL066C, strain RNR3, stronger effect = lower value 0.991 | S. cerevisiae deletion strains, locus YIL073C, strain SPO22, stronger effect = lower value 0.972 | S. cerevisiae deletion strains, locus YIL125W, strain kgd1, stronger effect = lower value 0.989 | S. cerevisiae deletion strains, locus YIR030C, strain dcg1, stronger effect = lower value 0.989 | S. cerevisiae deletion strains, locus YJL095W, strain BCK1, stronger effect = lower value 0.965 | S. cerevisiae deletion strains, locus YJL134W, strain LCB3, stronger effect = lower value 0.997 | S. cerevisiae deletion strains, locus YJL168C, strain set2, stronger effect = lower value 0.991 | S. cerevisiae deletion strains, locus YJL187C, strain SWE1 (second series), stronger effect = lower value 0.966 | S. cerevisiae deletion strains, locus YKL009W, strain mrt4, stronger effect = lower value 0.997 | S. cerevisiae deletion strains, locus YKL068W, stronger effect = lower value 0.981 | S. cerevisiae deletion strains, locus YKL085W, strain MDH1 (second series), stronger effect = lower value 0.986 | S. cerevisiae deletion strains, locus YKL085W, strain MDH1, stronger effect = lower value 0.986 | S. cerevisiae deletion strains, locus YKL190W, strain CNB1, stronger effect = lower value 0.992 | S. cerevisiae deletion strains, locus YKR001C, strain vps1, stronger effect = lower value 1 | S. cerevisiae deletion strains, locus YLR039C, strain RIC1, stronger effect = lower value 1 | S. cerevisiae deletion strains, locus YLR058C, strain SHM2, stronger effect = lower value 0.984 | S. cerevisiae deletion strains, locus YLR102C, strain apc9, stronger effect = lower value 0.993 | S. cerevisiae deletion strains, locus YLR268W, strain sec22, stronger effect = lower value 1.02 | S. cerevisiae deletion strains, locus YLR342W, strain FKS1 (second series), stronger effect = lower value 0.935 | S. cerevisiae deletion strains, locus YLR371W, strain rom2, stronger effect = lower value 0.975 | S. cerevisiae deletion strains, locus YLR418C, strain cdc73, stronger effect = lower value 1.02 | S. cerevisiae deletion strains, locus YML016C, strain PPZ1, stronger effect = lower value 0.972 | S. cerevisiae deletion strains, locus YML032C, strain rad52, stronger effect = lower value 1.02 | S. cerevisiae deletion strains, locus YML124C, strain tub3, stronger effect = lower value 1 | S. cerevisiae deletion strains, locus YMR078C, strain ctf18, stronger effect = lower value 0.99 | S. cerevisiae deletion strains, locus YMR223W, strain ubp8, stronger effect = lower value 0.987 | S. cerevisiae deletion strains, locus YMR307W, strain GAS1, stronger effect = lower value 0.971 | S. cerevisiae deletion strains, locus YNL067W, strain RPL9B, stronger effect = lower value 0.967 | S. cerevisiae deletion strains, locus YNL153C, strain GIM3, stronger effect = lower value 0.964 | S. cerevisiae deletion strains, locus YNL233W, strain BNI4, stronger effect = lower value 0.998 | S. cerevisiae deletion strains, locus YNL250W, strain rad50, stronger effect = lower value 0.97 | S. cerevisiae deletion strains, locus YNL271C, strain bni1, stronger effect = lower value 0.978 | S. cerevisiae deletion strains, locus YNL298W, strain CLA4, stronger effect = lower value 0.986 | S. cerevisiae deletion strains, locus YNL307C, strain MCK1, stronger effect = lower value 0.999 | S. cerevisiae deletion strains, locus YNR052C, strain pop2, stronger effect = lower value 0.981 | S. cerevisiae deletion strains, locus YOL006C, strain TOP1, stronger effect = lower value 0.945 | S. cerevisiae deletion strains, locus YOL012C, strain htz1 0.48 | S. cerevisiae deletion strains, locus YOL147C, strain pex11, stronger effect = lower value 1.01 | S. cerevisiae deletion strains, locus YOR061W, strain CKA2, stronger effect = lower value 0.987 | S. cerevisiae deletion strains, locus YOR069W, strain VPS5, stronger effect = lower value 0.988 | S. cerevisiae deletion strains, locus YOR136W, strain idh2, stronger effect = lower value 1 | S. cerevisiae deletion strains, locus YOR144C, strain elg1, stronger effect = lower value 0.996 | S. cerevisiae deletion strains, locus YOR184W, strain ser1, stronger effect = lower value 1.05 | S. cerevisiae deletion strains, locus YOR316C, strain cot1, stronger effect = lower value 0.984 | S. cerevisiae deletion strains, locus YPR119W, strain clb2, stronger effect = lower value 0.995 | S. cerevisiae deletion strains, locus YPR141C, strain kar3, stronger effect = lower value 0.974 | S. cerevisiae deletion strains, locus YPR163C, strain tif3, stronger effect = lower value 0.999 | S. cerevisiae deletion strains, locus YPR167C, strain met16, stronger effect = lower value 0.999 | S. cerevisiae deletion strains, strain wtn01, stronger effect = lower value 1.01 | S. cerevisiae strains, strain wild type, stronger effect = lower value 0.998
